Reference: PubChem BioAssay AID1578 (Sanford-Burnham Center for Chemical Genomics, 2009)
About 3,000 (1%) of roughly 290,000 compounds were called active. Only a selection was taken, and actives are over-represented in it overall. Unmarked numbers belong to inactive results. Cut-off read from the data, not from the text of the source: active = inhibition mostly above about 36% (no sharp cut-off); inactive = mostly below about 34%.

Assay: inhibition of NOD1-driven NF-kB reporter – cell-based, luminescence, uHTS, primary screen (AID 1578);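 note: HEK-293T reporter cells stimulated with the NOD1 agonist gamma-tri-DAP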
Conditions: NOD1-driven NF-kB luciferase reporter cells, at 4 µM, stronger effect = higher value

For `CN(C)c1ccc(/C=C(\C#N)c2ccccn2)cc1`, the inhibition was 73.6% (active).
In the case of `N#C/C(=C\c1ccc(Cl)c([N+](=O)[O-])c1)c1ccccn1`, the inhibition is reported as 47.2% (active).
For `Cc1cc(-n2c(C)cc(C(=O)CCl)c2C)no1`, the inhibition was 46.4% (active).
For `Cc1cc(C(=O)CCl)c(C)n1-c1cccc([N+](=O)[O-])c1`, the inhibition was 77.4% (active).
For `Cc1cc(C(=O)CCl)c(C)n1-c1c(C)n(C)n(-c2ccccc2)c1=O`, the inhibition was 42.5% (active).
With `Cc1ccc(C(=O)NC2CC3CCCC(C2)N3Cc2ccccc2)cc1` (stereo unspecified) the inhibition was 59% (active).
For `CC1(C)Cc2ccccc2C2=NNC(=O)C2=N1`, the inhibition was 41.8% (active).
With `Cc1cc(SCC(=O)c2cccs2)n2nc(C)c(-c3ccc(Cl)cc3)c2n1` the inhibition was 79.4% (active).
In the case of `Nc1ccc(-c2ncc(-c3ccccc3)o2)cc1`, the inhibition is reported as 46.7% (active).
For `O=C1N/C(=N\N=C\c2cccnc2)SC1Cc1ccc(SC(F)F)cc1` (stereo unspecified), the inhibition was 106% (active).
With `COc1ccc2c(CC(=O)NCCN3C(=O)S/C(=C\c4cccnc4)C3=O)coc2c1` the inhibition was 68% (active).
For `CS(=O)(=O)c1ccc(C(=O)NCCN2C(=O)S/C(=C\c3cccnc3)C2=O)cc1[N+](=O)[O-]`, the inhibition was 93.4% (active).
In the case of `COc1ccc(-c2cc(=O)oc3cc(OC(=O)C4CCCCC4)ccc23)cc1`, the inhibition is reported as 87.8% (active).
For `O=C(Nc1ccccc1)c1cc2ccccc2c(=O)s1`, the inhibition was 63.7% (active).
In the case of `CC(C)C[C@H](N)c1nnc(SCc2ccc(Cl)cc2)o1`, the inhibition is reported as 20.5% (active).
In the case of `COc1ccc(N=Cc2cc(Cc3ccccc3Cl)cc([N+](=O)[O-])c2O)cc1OC`, the inhibition is reported as 62.4% (active).
For `Cc1c(C(=O)N2CCCC2)sc(NC(=O)c2ccco2)c1C#N`, the inhibition was 48.7% (active).

Going from `CCN(CC)c1ccc(/C=C(\C#N)c2ccccn2)cc1` to `CN(CCC#N)c1ccc(/C=C(\C#N)c2ccccn2)cc1`, the inhibition rises from -55.6% to 30.9%.

First: N#C/C(=C\c1ccc([N+](=O)[O-])cc1)c1ccccn1
Second: CNc1ccc(/C=C(\C#N)c2ccccn2)cc1[N+](=O)[O-]
The inhibition of the first is higher: -27.2% for the first, -34.3% for the second.

Compared with `CCOC(=O)c1sc(NC(=O)C(C)Sc2nnc(N)s2)nc1C` (stereo unspecified), `COc1ccc(NC(=O)CSc2ccc(-c3sc(C)nc3C)nn2)cc1` is lower in inhibition: -12.9% for the first, -17.2% for the second.

Compared with `CCNC(=O)Nc1cc2nc(C)n(Cc3ccc(Br)cc3)c2nc1C`, `CCC(C)NC(=O)c1ccc2nc(Cc3ccc(OC)cc3)oc2c1` (stereo unspecified) is lower in inhibition: 24.1% for the first, -14.9% for the second.

Compared with `Cc1cc(C(=O)CCl)c(C)n1-c1ccon1`, `COc1ccc(-n2c(C)cc(C(=O)CCl)c2C)cc1` is higher in inhibition: 28.2% for the first, 39.1% for the second.

First: CCOC(=O)c1cc(C)n(-c2c(C)n(C)n(-c3ccccc3)c2=O)c1C
Second: Cc1cc(C(=O)CC#N)c(C)n1-c1c(C)n(C)n(-c2ccccc2)c1=O
The inhibition of the first is higher: -12.8% for the first, -19.8% for the second.

Compared with `CC(=O)c1c(C(C)=O)c(C)n(-c2cccc([N+](=O)[O-])c2)c1C`, `O=C(N/N=C/c1ccc([N+](=O)[O-])cc1)c1cccc(N2CCCC2=O)c1` is higher in inhibition: -27.2% for the first, -9.3% for the second.

Going from `Cc1cc(-n2c(C)cc(C(=O)CN3C(=O)NC4(CCCC4)C3=O)c2C)no1` to `Cc1cc(C(=O)NC2CC(C)(C)Cc3c2cnn3-c2ccccc2C)c(C)o1` (stereo unspecified), the inhibition rises from -20.6% to -10.6%.

First: COc1ccc(NC(=O)Nc2cccc3ccccc23)cc1S(N)(=O)=O
Second: O=C(Nc1ccc(O)cc1)c1cc2ccccc2c(=O)s1
The inhibition of the first is higher: 25.8% for the first, -2.1% for the second.

First: N/C(=N\O)c1cccc(CS(=O)(=O)c2ccccn2)c1
Second: O=C1COc2ccc(S(=O)(=O)NCc3ccccc3)cc2N1
The inhibition of the first is higher: -7.5% for the first, -13.7% for the second.

Going from `Cc1ccc(-n2[nH]c(C)c(C=NC34CN5CN(CN(C5)C3)C4)c2=O)cc1C` to `Cc1ccc(C)c(N2CCN(C(=O)CCS(=O)(=O)c3cccc4nonc34)CC2)c1`, the inhibition falls from 9.5% to 1.8%.

First: CCCN1C(=S)c2ccccc2C1c1ccccc1 (stereo unspecified)
Second: O=C1c2cccc3cccc(c23)C(=O)N1Cc1ccccc1
The inhibition of the first is higher: 35.5% for the first, -16.9% for the second.

Compared with `O=S(=O)(NN1CCOCC1)c1ccc(Cl)s1`, `O=S(=O)(Nc1ccc(N2CCOCC2)cc1)c1cccs1` is higher in inhibition: -37.6% for the first, -20.1% for the second.

Compared with `Cc1ccc(CN2CCN(CCCn3cccn3)CC2CCO)cc1` (stereo unspecified), `Cc1ccc(CN2C3CCCC2CC(NC(=O)c2ccc(F)cc2)C3)cc1` (stereo unspecified) is higher in inhibition: -31% for the first, -0.1% for the second.

Going from `CCOC(=O)N1CCN(c2cc(=O)n(Cc3ccc(F)cc3)c(=O)[nH]2)CC1` to `O=C(O)CSCC(=O)N1CCN(S(=O)(=O)c2ccccc2)CC1`, the inhibition rises from -37.3% to -20.2%.

First: Cc1ccc(CN2C3CCCC2CC(NC(=O)c2ccc(C)cc2)C3)cc1 (stereo unspecified)
Second: Cc1ccc([N+](=O)[O-])cc1NC(=O)CN(C1CCCCC1)S(=O)(=O)c1ccc(Cl)cc1
The inhibition of the first is lower: -21.4% for the first, -5% for the second.

Compared with `CC1CCCC(C)N1C(=O)Cn1nnc(-c2ccc([N+](=O)[O-])cc2)n1` (stereo unspecified), `O=C(O)c1ccc(N2CCCCS2(=O)=O)cc1` is higher in inhibition: -36.1% for the first, -12.1% for the second.

Going from `CC1=NC(C)(C)Cc2ccccc21` to `CC1(C)CC(=O)C(C2=NC(C)(C)Cc3ccccc32)=C(O)C1`, the inhibition falls from 1.3% to -9.1%.

Compared with `O=[N+]([O-])c1cc2c(cc1/C=N/Nc1nc(Nc3ccccc3)nc(N3CCCCC3)n1)OCO2`, `O=[N+]([O-])c1cc(Cc2ccccc2)cc(C=Nc2ccc(N3CCOCC3)cc2)c1O` is higher in inhibition: -23% for the first, 34% for the second.

First: O=S(=O)(c1ccc2ccccc2c1)N(CC1CO1)c1ccccc1 (stereo unspecified)
Second: O=C(Nc1ccccc1)c1cc2ccc3ccccc3c2s1
The inhibition of the first is lower: -30.1% for the first, -10.5% for the second.

First: Cc1nn2c(SCC(=O)c3cccs3)cc(C(C)(C)C)nc2c1-c1ccccc1
Second: Cc1cc(SCC(=O)c2cccs2)n2nc(C)c(-c3ccccc3)c2n1
The inhibition of the first is lower: 5.2% for the first, 20.3% for the second.

Compared with `CCOc1ccc(/C=N/n2c(C)nc3ccccc3c2=O)cc1`, `COc1ccc(-c2cc(=O)oc3cc(OCC(C)=O)ccc23)cc1` is lower in inhibition: -12.3% for the first, -12.9% for the second.

Going from `N#C/C(=C\c1cn(-c2ccccc2)nc1-c1cccnc1)c1nnc2n1CCCCC2` to `c1ccc(-c2cnc(-c3cccnc3)o2)cc1`, the inhibition falls from -13% to -16.8%.

First: NC(=O)c1ccc(-c2ncc(-c3ccccc3)o2)cc1
Second: O=C(Oc1ccc2c(-c3ccccc3)cc(=O)oc2c1)C1CCCCC1
The inhibition of the first is higher: 14.6% for the first, 13.8% for the second.

Going from `CCC(C)(C)NC(=O)CN(C(=O)CNS(=O)(=O)c1ccc(F)cc1)c1ccc2c(c1)OCCO2` to `COc1ccc(NC(=O)CS(=O)(=O)c2ccc(F)cc2)cc1`, the inhibition rises from -13% to -5.8%.

Compared with `O=C(NCCCn1ccnc1)c1ccc(Cl)c(Cl)c1`, `CCN(CC)S(=O)(=O)c1ccc(C(=O)NCCCn2ccnc2)cc1` is lower in inhibition: 3.9% for the first, -65.6% for the second.

Compared with `O=C1N/C(=N\N=C\c2ccc3ncccc3c2)SC1Cc1ccc(SC(F)F)cc1` (stereo unspecified), `O=C(CC1S/C(=N/N=C/c2cccnc2)NC1=O)Nc1ccccc1` (stereo unspecified) is higher in inhibition: -44% for the first, -13.1% for the second.

First: Cc1cc(=O)oc2cc(OCC(=O)NC(Cc3c[nH]c4ccc(O)cc34)C(=O)O)c(Cl)cc12 (stereo unspecified)
Second: COc1ccc(-c2cc(=O)oc3cc(OC(C)C(=O)O)ccc23)cc1 (stereo unspecified)
The inhibition of the first is lower: -16.2% for the first, 29.6% for the second.

Going from `Cc1c(C(=O)NCCN2C(=O)S/C(=C\c3cccnc3)C2=O)cccc1[N+](=O)[O-]` to `COc1ccc(C(=O)NCCN2C(=O)S/C(=C\c3cccnc3)C2=O)cc1[N+](=O)[O-]`, the inhibition rises from 1.5% to 1.6%.

Compared with `COc1ccc(/C=C2\SC(=O)N(CCNC(=O)Cc3coc4cc(C)ccc34)C2=O)cc1OC`, `COc1ccc(/C=C2\SC(=O)N(CCNC(=O)Cc3coc4cc(OC)ccc34)C2=O)cc1` is lower in inhibition: -2.7% for the first, -10.8% for the second.

Going from `c1ccc(NC2=NCCN2CC2CCCC2)cc1` to `Cc1c(C(=O)N2CCCC2)sc(NC(=O)c2ccccc2)c1C#N`, the inhibition rises from -17.2% to -9.5%.

Compared with `COc1ccc(Cc2nc3ccc(C(=O)NC(C)c4cnn(C)c4)cc3o2)cc1` (stereo unspecified), `COc1ccc(NC(=O)CSc2ccc(-c3sc(C)nc3C)nn2)cc1OC` is higher in inhibition: -4.3% for the first, -3.5% for the second.

Compared with `COc1ccc(OC)c(NC(=O)CNC(=O)Cn2cnc3sc(C)cc3c2=O)c1`, `O=C(COC(=O)COc1ccccc1[N+](=O)[O-])Nc1ccccc1Br` is higher in inhibition: -3.5% for the first, 9.3% for the second.

Going from `O=C(Oc1ccc2ccc(=O)oc2c1)C1CCCCC1` to `Cc1c(C(=O)N2CCCCC2)sc(NC(=O)c2ccco2)c1C#N`, the inhibition rises from -28.4% to -0.9%.

Compared with `Nc1cc(=O)[nH]c(SCc2ccccc2Cl)n1`, `Clc1ccccc1OCc1nn2c(-c3ccncc3)nnc2s1` is higher in inhibition: -3.2% for the first, -2.2% for the second.

Going from `CN1C(=O)S/C(=C/c2cccnc2)C1=O` to `CCOC(=O)CCCCCN1C(=O)c2cccc3cccc(c23)C1=O`, the inhibition falls from -3.3% to -23.8%.

First: Cc1noc(C(=O)NCc2ccco2)c1Cl
Second: CC(C)C[C@@H](N)c1nnc(SCC(=O)c2ccc(Cl)cc2)o1
The inhibition of the first is higher: -14.8% for the first, -21.8% for the second.

Compared with `CC(C)[C@H](N)c1nnc(SCc2ccc(Cl)cc2)o1`, `COc1ccc(N=Cc2cccc(C)c2O)cc1Cl` is lower in inhibition: -4.6% for the first, -10% for the second.

Compared with `Cc1ccc(O)c(C=Nc2cc(C)ccc2O)c1`, `COc1cc(C=Nc2cccc(C)c2)c(O)c([N+](=O)[O-])c1` is higher in inhibition: -25.5% for the first, -20.1% for the second.

In the case of `O=C(N/N=C/c1cc([N+](=O)[O-])c(N2CCOCC2)cc1N1CCOCC1)c1cccnc1`, the inhibition is reported as -24.1%.
